“And” between values parts separate entries of the source, which are not always exact repeats. Equal values may be shown once. Records with an inconclusive call do not appear. The source holds several records for some structures; these can differ, active in one and inactive in another. The source made the active and inactive calls. How the source made its calls, unless noted: active means hit-call score of the fitted dose curve at least 0.9, where 1 is the maximum; inactive means score below 0.9.
What was measured:
[1] = CCTE_Shafer_MEA_acute_interburst_interval_mean: CCTE's Neural Acute Assay for Mean Interburst Interval, Shafer Lab (AID 2284016);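 further: percent change of mean interburst interval versus each well's own pre-dose baseline; curves fitted for decrease in interburst interval relative to DMSO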
Method in brief: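 Primary rat cortical neurons on 16-electrode MEA wells were recorded 40 min at baseline on DIV 13 or 15, then 40 min after compound (0.03-40 uM), at 37 C. Value is percent change in mean interburst interval per well, DMSO as negative control.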

[2] = CCTE_Shafer_MEA_acute_burst_percentage_mean: CCTE's Neural Acute Assay for Percentage of Spikes in a Burst, Shafer Lab (AID 2284017);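 on AC50: curve fitted for loss of signal so potency reflects decreased burst percentage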
Method in brief: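 Primary rat cortical neurons on 16-electrode MEA wells; 40 min baseline recorded at DIV 13 or 15, then 40 min after compound (0.03-40 uM) at 37 C. Well-mean fraction of spikes in single-electrode bursts; percent change from baseline, DMSO as negative control.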

[3] = CCTE_Shafer_MEA_acute_burst_percentage_std: CCTE's Neural Acute Assay for Standard Deviation of Burst Percentage, Shafer Lab (AID 2284018);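 further: fitted in the negative direction so actives lower burst percentage SD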
Method in brief: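 Value is percent change from baseline in the across-electrode SD of spikes-in-bursts percentage, wells with >/= 10 active electrodes. Acute 40-min exposure to 0.03-40 uM on DIV 13 or 15 rat cortical cultures, recorded at 37 C after 40-min baseline.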

[4] = CCTE_Shafer_MEA_acute_per_network_burst_spike_number_mean: CCTE's Neural Acute Assay for Average Number of Spikes in a Network Burst, Shafer Lab (AID 2284019);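 on AC50: curve fitted for loss of signal so actives reduce spikes per network burst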
Method in brief: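 Percent change from baseline in mean spikes per network burst, spikes detected at 8x rms noise. Each compound at 0.03-40 uM in at least three wells of rat cortical cultures, recorded 40 min before and 40 min during exposure.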

[5] = CCTE_Shafer_MEA_acute_per_network_burst_spike_number_std: CCTE's Neural Acute Assay for Standard Deviation of Number of Spikes in a Network Burst, Shafer Lab (AID 2284020);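 further: fitted for decrease in spike-number SD versus DMSO so actives lower it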
Method in brief: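 Endpoint: percent change from 40 min baseline in standard deviation of spikes per network burst, after 40 min compound exposure (0.03-40 uM, 37 C). Cortical rat neurons on MEA at DIV 13 or 15; spikes detected at 8x rms noise, 300-5000 Hz band-pass.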

[6] = CCTE_Shafer_MEA_acute_per_network_burst_electrodes_number_mean: CCTE's Neural Acute Assay for Mean Number of Electrodes in a Network Burst, Shafer Lab (AID 2284021);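 further: curves fitted for decreases only so hits reduce electrodes per burst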
Method in brief: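 Rat primary cortical neurons on 48-well MEAs, DIV 13 or 15, were treated at 0.03-40 uM. Spikes were detected at 8x rms noise and recorded at 37 C. The mean electrodes per network burst in a 40 min exposure recording was expressed as percent change from a 40 min baseline.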

[7] = CCTE_Shafer_MEA_acute_network_burst_percentage: CCTE's Neural Acute Assay for Percentage of Network Bursts, Shafer Lab (AID 2284022);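 further: curves fitted for loss so actives lower network burst percentage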
Method in brief: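 Rat primary cortical neuron networks on 48-well MEA plates, DIV 13 or 15, treated acutely with compound (0.03-40 uM, at least three wells). Percent of spikes within network bursts compared between 40-min recordings before and during exposure at 37 C, expressed as percent change.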

[8] = CCTE_Shafer_MEA_acute_cross_correlation_area: CCTE's Neural Acute Assay for Area of Cross Correlation, Shafer Lab (AID 2284024);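 further: curves fitted for loss of cross-correlation area so actives lower synchrony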
Method in brief: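 Rat primary cortical neurons on 48-well MEA, DIV 13 or 15; compounds 0.03-40 uM. Baseline and post-exposure 40 min recordings at 37 C; percent change in area under pooled inter-electrode cross-correlation near zero lag, relative to DMSO.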

[9] = CCTE_Shafer_MEA_acute_synchrony_index: CCTE's Neural Acute Assay for Synchrony, Shafer Lab (AID 2284027);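 further: network synchrony index of spontaneous spiking in primary rat cortical neurons on MEAs; fitted for loss of signal so actives lower synchrony relative to DMSO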
Method in brief: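 Rat cortical cultures, DIV 13/15; spikes detected at 8x rms noise, 300-5000 Hz band-pass. Compound 0.03-40 uM, ≥3 wells; 40-min pre- and post-exposure recordings, 37 C. Readout: % change in synchrony index; loss-of-signal fit vs DMSO.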

[10] = target: Estrogen receptor (Homo sapiens) (UniProt P03372); assay: CCTE_Deisenroth_AIME_384WELL_LUC_Active: CCTE's 384-well Estrogen Receptor Transactivation Assay with AIME metabolic competence (ERTA luciferase; metabolism positive), Deisenroth Lab (AID 2284030; active means hit-call score of the fitted dose curve at least 0.9, where 1 is the maximum)
Method in brief: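 Chemicals (10-point, 0.002-200 uM) were first incubated 2 hours with alginate-immobilized induced male Sprague Dawley rat liver S9. The conditioned medium was then applied to VM7Luc4E2 cells for 24 hours, with ER luciferase induction read by luminescence relative to 17beta-estradiol.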

Measured: AC50

Sequence of Estrogen receptor (Homo sapiens) (P03372 whole entry, looked up): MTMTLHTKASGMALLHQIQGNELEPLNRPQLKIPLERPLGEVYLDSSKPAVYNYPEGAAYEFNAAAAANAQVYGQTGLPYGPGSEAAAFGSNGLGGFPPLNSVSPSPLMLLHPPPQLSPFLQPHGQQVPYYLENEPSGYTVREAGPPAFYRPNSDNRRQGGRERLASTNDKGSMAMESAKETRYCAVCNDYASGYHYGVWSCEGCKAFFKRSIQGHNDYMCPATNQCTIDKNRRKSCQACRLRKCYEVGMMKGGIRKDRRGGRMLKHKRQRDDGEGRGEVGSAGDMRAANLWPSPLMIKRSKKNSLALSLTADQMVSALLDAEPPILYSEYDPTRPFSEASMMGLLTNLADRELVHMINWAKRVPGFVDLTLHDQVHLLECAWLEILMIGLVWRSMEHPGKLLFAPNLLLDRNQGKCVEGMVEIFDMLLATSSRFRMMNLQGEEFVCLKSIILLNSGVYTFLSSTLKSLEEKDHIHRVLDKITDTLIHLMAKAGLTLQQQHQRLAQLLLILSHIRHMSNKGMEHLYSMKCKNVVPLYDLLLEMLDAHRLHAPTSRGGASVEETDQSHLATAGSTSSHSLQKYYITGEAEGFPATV

O=[N+]([O-])/N=C1\NCCN1Cc1ccc(Cl)nc1
inactive: [1] | [2] | [3] | [4] | [5] | [6] | [7] | [8] | [9]

CCCN(CCOc1c(Cl)cc(Cl)cc1Cl)C(=O)n1ccnc1
active: [2] 34.6 µM | [4] 33.6 µM | [5] 32.6 µM
inactive: [1] | [3] | [6] | [7] | [8] | [9]

CC1(C)C(C=C(Cl)Cl)C1C(=O)OC(C#N)c1ccc(F)c(Oc2ccccc2)c1 (stereo unspecified)
inactive: [1] | [3]
active: [2] 210 nM and 1.95 µM | [3] 5.28 µM | [4] 54.4 nM and 609 nM | [5] 81.2 nM and 622 nM | [6] 66.4 nM and 796 nM | [7] 171 nM and 612 nM | [8] 20.3 nM and 102 nM | [9] 117 nM and 558 nM

Cc1[nH]c(=O)n(C(C)(C)C)c(=O)c1Cl
inactive: [10]

N#CN
inactive: [1] | [2] | [3] | [4] | [5] | [6] | [7] | [8] | [9]

CNC(=O)CSP(=S)(OC)OC
inactive: [1] | [2] | [3] | [4] | [5] | [6] | [7] | [8] | [9]

O=S1OCC2C(CO1)C1(Cl)C(Cl)=C(Cl)C2(Cl)C1(Cl)Cl (stereo unspecified)
inactive: [1] | [2] | [3] | [5] | [6] | [7] | [8] | [9]
active: [2] 25.5 µM | [3] 0.102 µM | [4] 230 nM and 56 nM | [5] 0.348 µM | [6] 177 nM | [7] 24.4 µM | [8] 50.2 nM | [9] 23.7 µM | [10] 13.8 µM

CC[C@H](C)[C@H]1O[C@]2(C=C[C@@H]1C)C[C@@H]1C[C@@H](C/C=C(\C)[C@@H](O[C@H]3C[C@H](OC)[C@@H](O[C@H]4C[C@H](OC)[C@@H](O)[C@H](C)O4)[C@H](C)O3)[C@@H](C)/C=C/C=C3\CO[C@@H]4[C@H](O)C(C)=C[C@@H](C(=O)O1)[C@]34O)O2 (tested in a mixture with another compound)
active: [2] 0.0165 µM | [3] 0.0752 µM | [4] 0.0134 µM | [5] 0.00528 µM | [6] 50 nM | [8] 2.77 nM | [9] 0.165 µM
inactive: [1] | [7]

CNC(=O)Oc1ccccc1OC(C)C
inactive: [10]

O=S(=O)(O)C(F)(F)C(F)(F)C(F)(F)C(F)(F)C(F)(F)C(F)(F)C(F)(F)C(F)(F)F
inactive: [1] | [2] | [3] | [4] | [5] | [6] | [7] | [8] | [9]

CCCN(CCC)c1c([N+](=O)[O-])cc(C(F)(F)F)cc1[N+](=O)[O-]
inactive: [4] | [5] | [8] | [9] | [10]
active: [1] 4.23 µM | [2] 5.5 µM | [3] 20 µM | [6] 8360 nM | [7] 20 µM

ClC1C(Cl)C(Cl)C(Cl)C(Cl)C1Cl (stereo unspecified)
inactive: [1] | [3] | [5]
active: [2] 1.53 µM | [4] 1.23 µM | [6] 1100 nM | [8] 9690 nM | [9] 1.22 µM

C[C@H]1[C@H](c2ccc(Cl)cc2)SC(=O)N1C(=O)NC1CCCCC1
inactive: [6] | [7] | [8] | [10]
active: [1] 28.7 µM | [2] 19.8 µM | [3] 28.4 µM | [4] 9.24 µM | [5] 20 µM | [9] 20 µM

CNC(=O)Oc1cccc(N=CN(C)C)c1
inactive: [10]

COP(=S)(OC)Oc1ccc(SC)c(C)c1
active: [2] 29.1 µM | [3] 33.2 µM | [9] 29.1 µM
inactive: [1] | [4] | [5] | [6] | [7] | [8]

Source: PubChem BioAssay (EPA / NIEHS)
